Molecules are shown by their SMILES. Among all 410,000 compounds or so, about 18,000 (4.4%) were called active. Roughly 7% stayed inconclusive and do not appear here. The list comes from a sample in which actives are over-represented; it also holds similar structures and randomly drawn compounds. A number with no mark means an inactive call. No stated cut-off is given here; in the data, active means activity change below about -60%; inconclusive means no clear call, values can overlap the other calls; inactive means above about -39%.
On the % scale 0 is the no-effect control and ±100 the full control effect.

The nature of this assay: qHTS Assay for inhibitors of the human cytomegalovirus (HCMV). Conditions: HFF cells, HCMV-luciferase reporter, 72 h; at 57.5 µM; hits give low values. The source says:
NCGC Assay Overview: Infection with human cytomegalovirus (HCMV) continues to pose significant threats for pregnant women and immunocompromised hosts. HCMV causes serious morbidity and mortality in transplant recipients, and congenital HCMV is the leading infectious cause of mental retardation and deafness in children. In the 1990s, the annual costs associated with the disease burden of congenital CMV were estimated at around $2 billion. A HCMV vaccine is not available yet and HCMV therapies result in intolerable side effects and emergence of drug resistant viruses. […] Towards this goal we have developed and characterized a luciferase HCMV reporter that was initially used in 96 well plates and then optimized to 1536-well plates for utilization in screening of the MLSMR collection, the NGCG diversity collection and the NCGC Pharmaceutical Collection of approved and investigational drugs.
NCGC Assay Protocol Summary:
This is a cell-based assay for HCMV inhibition in HFFs cells. The screening used 2 compound doses and the HCMV-luciferase at MOI of 1 PFU/cell. Cells were treated and infected with HCMV. At 72 h post infection cell lysates were collected and luciferase activity was determined using the Glomax-Multi + Detection System (Promega, Madison, WI). Data were normalized to the controls for basal activity (buffer only) and known HCMV inhibitors Salinmoycin.
1536-well assay protocol for the assay:
(1) Add 3 ul CMV/HFF cell culture. 1000 cells/well in DMEM nirmal media.
(2) Incubate 16 hr at 37C.
(3) Add 23 nl control compound, 10uM of Salinomycin.
(4) Add 23 nl compounds in DMSO solution.
(5) Add 3 ul CMV suspension. Final 1 puf/ul, Virus stock 2000pfu/ul
(6) Incubate 72 hrs at 37C.
(7) Add 4 ul OneGlo Luc Reagent.
(8) Incubate 5 min at room temperature.
Consider `Cc1ccc2nc3c(cc(C(=O)NC4CCCCC4)c(=N)n3C(C)C)c(=O)n2c1`, for which the activity change, negative = inhibition is -12.2%.

For `CCOc1ccc(S(=O)(=O)N(CC(=O)NCCSCc2ccc(C)cc2)c2ccccc2)cc1`, the activity change, negative = inhibition was 21.6%. As for `O=C(Nc1ccc2oc(-c3ccc(O)c(Br)c3)nc2c1)c1cc2ccccc2o1`, the figure is 17.1%. As for `C=CCNC(=S)NNc1ncnc2sc3c(c12)CC(C)(C)OC3`, the figure is -105% (active); as for `Cc1ccc(C)c(N2CCN(S(=O)(=O)c3c(C)[nH]c(C)c3C(=O)N3CCCC3)CC2)c1`, -31.6%.

With `CCCS(=O)(=O)c1ncc(Cl)c(C(=O)Nc2scc(-c3ccccc3)c2C(=O)OCC)n1`, the activity change, negative = inhibition is -98.8% (active). Next, `COc1ccccc1CN1CCCC(N2CCN(c3ccc(F)cc3)CC2)C1` (stereo not drawn): -1.19%.

For the compound `Cc1ccc(C(NC(=O)C2CCN(CCOc3ccc(Cl)cc3Cl)CC2)c2ccccn2)cc1` (stereo not drawn), the activity change, negative = inhibition is 23.2%.

In the case of `C[C@]12CC[C@H](O)CC1=CCC1C2CC[C@@]2(C)C1CC[C@@H]2NC(=O)CCC(=O)O` (stereo partly drawn), the activity change, negative = inhibition is -2.14%.

As for `Cc1cccc(NC(=O)CN(c2ccc(C(C)C)cc2)S(=O)(=O)c2c(C)nn(C)c2C)c1C`, the activity change, negative = inhibition is -17.9%. Take `COc1ccc(CCC(=O)Nc2ccc(Cl)c(S(=O)(=O)N3CCOCC3)c2)cc1OC`: the activity change, negative = inhibition is -69% (active). Next, `O=C(CNC(=O)c1ccco1)NNC(=O)c1ccc(Br)cc1`: -4.75%; `CCOC(=O)C1Cn2c(nc3c(c2=O)C(C)(CC)Cc2ccccc2-3)S1` (stereo not drawn): -19.7%. As for `O=C(C1CCN(Cc2ccc(Cl)cc2)CC1)N1CCN(Cc2ccc3c(c2)OCO3)CC1`, the figure is -63% (active); as for `CCOC(=O)c1cc(NC(=O)c2ccc(F)cc2)c(=O)n2c1oc1ccccc12`, -11.8%; as for `CCOc1ccccc1N(C)C(=O)c1cc2c(s1)-c1ccccc1OC2`, 2.75%. Next, `COc1ccc(N2C(=O)CSC23C(=O)N(Cc2cccc(F)c2)c2ccccc23)cc1Cl` (stereo not drawn): -38.5%. On to `COCCn1c(SCC(=O)c2cc(C)ccc2C)nc2cc(C(=O)NC3CCCC3)ccc2c1=O`, for which the activity change, negative = inhibition was -4.52%. Next, `Cc1c(Cl)c([N+](=O)[O-])nn1Cc1ccc(C(=O)N/N=C\c2cc(Cl)ccc2O)o1`: -93.7% (active); `CC1=C(C(=O)OC(C)(C)C)C(c2ccc(Br)cc2)NC(=O)N1CCCC(=O)O` (stereo not drawn): -18.5%; `O=C(OCCOc1ccccc1F)c1cc(S(=O)(=O)N2CCOCC2)ccc1F`: -18%.

Take `C=CCOc1ccc(C(=O)Nc2ccccc2C(=O)N2CCCC2)cc1`: the activity change, negative = inhibition is 3.09%.

Turning to `Cc1ccc2nc(/C(C#N)=C/c3ccc(-c4ccc(C(=O)OC(C)C)cc4)o3)[nH]c2c1`, the activity change, negative = inhibition is 41%.

As to `COC(=O)c1ccc(C(=O)NC2CC(C)(C)Cc3c2cnn3-c2ccc(F)cc2)nc1` (stereo not drawn), the activity change, negative = inhibition is 29.8%.

`CC1(C(=O)Nc2ccc3c(c2)OCCO3)CCN1C(=O)Cc1cc(F)ccc1F` (stereo not drawn): the activity change, negative = inhibition is 20.3%. As for `CN(C)c1ccc(NC(=S)N(CCc2ccccc2)C2CC(=O)N(c3c(Cl)cccc3Cl)C2=O)cc1` (stereo not drawn), the figure is -21.4%; as for `OCc1cnc(SCc2ccc(F)cc2)n1Cc1ccc(F)cc1`, -26.3%; as for `O=C1NC(=O)C2C1C(c1ccc([N+](=O)[O-])cc1)=NN2Cc1ccccc1` (stereo not drawn), -71.6% (active). As for `CC(=O)Nc1cccc(NC(=O)c2ccc3c(c2)CCN3S(C)(=O)=O)c1`, the figure is 40.6%; as for `COc1ccc(NC(=O)C(C)SCc2ccccc2)cc1` (stereo not drawn), -10.8%. Next, `CCOc1ccc(N2C(=O)Nc3ccccc3C2(O)C(=O)NCc2ccco2)cc1` (stereo not drawn): 14.9%; `Cc1nnc(SCc2nc3ccccc3nc2C)s1`: 32.2%. Take `COc1cc(C2C(C(=O)OCCC#N)=C(C)NC3=C2S(=O)(=O)c2ccccc23)cc(OC)c1OC` (stereo not drawn): the activity change, negative = inhibition is 2.51%.

For the compound `COc1ccnc(Oc2ccccc2)n1`, the activity change, negative = inhibition is 5%. Next, `CCOc1ccc(CCNC(=O)Cn2nc(CC)n3c(cc4sc(CC)cc43)c2=O)cc1OCC`: -8.37%. Next, `CCc1nc2nc(C)cc(Nc3ccc(F)c(Cl)c3)n2n1`: -29.5%.

For `CCC1=Nc2cc(C(=O)NCC(C)c3ccccc3)ccc2Sc2ccc(C)cc21` (stereo not drawn), the activity change, negative = inhibition was -7.44%.

In the case of `CCn1nc(C(=O)Nc2ccc(N3CCOCC3)cc2)c2ccccc2c1=O`, the activity change, negative = inhibition was -3.67%. Regarding `CCn1c(-c2cc(OC)ccc2OC)csc1=Nc1c(C)n(C)n(-c2ccccc2)c1=O`, the activity change, negative = inhibition was -25.8%. Next, `CC(Sc1nnc(COc2ccccc2)n1-c1ccccc1)C(=O)O` (stereo not drawn): -4.35%.

For `O=C(NC(Nc1nc2ccc([N+](=O)[O-])cc2s1)(C(F)(F)F)C(F)(F)F)c1ccccc1`, the activity change, negative = inhibition is -103% (active). Next, `COc1ccc(NC(=O)CCNS(=O)(=O)c2ccc3c(c2)CCCC(=O)N3)cc1Cl`: -20.5%; `O=C(COc1ccccc1)N1CCN=C1SCc1cccc(F)c1`: -11.8%. As for `CCOc1ccc(N(Cc2ccccc2)C(=O)c2nc(SCC)ncc2Cl)cc1`, the figure is -68.2% (active). As for `Cc1ccc(C)c(N2CCN(C(=O)Cn3nc(C)c4sc5ccccc5c4c3=O)CC2)c1`, the figure is 23.4%. `NC(=O)C1CCN(C(=O)c2cccc(NC(=O)c3nsc4ccccc34)c2)CC1`: the activity change, negative = inhibition is 40.7%.

With `Cc1cc(C)c2oc(C(=O)Nc3c(C(=O)Nc4ccccc4)oc4ccccc34)cc(=O)c2c1`, the activity change, negative = inhibition was 8.41%. In the case of `CCN(CC)S(=O)(=O)c1ccc(NC(=O)c2cccnc2Cl)c(NC(=O)c2cccnc2Cl)c1`, the activity change, negative = inhibition was -100% (active).

Consider `CSc1ncc(Cl)c(C(=O)Nc2ccc(S(=O)(=O)N3CCCC(C)C3)cc2)n1` (stereo not drawn), for which the activity change, negative = inhibition was -86% (active).

`NC(=O)c1ccc(NC(=O)COC(=O)C(Cc2ccccc2)NC(=O)c2ccccc2)cc1` (stereo not drawn): the activity change, negative = inhibition is 10.9%. As for `CCN(CCCCOC(=O)c1ccc(OC)c(OC)c1)C(C)Cc1ccc(OC)cc1` (stereo not drawn), the figure is -37%; as for `CCCCN(C(=O)C1=NN(c2cc(C)ccc2C)C(=O)CC1)c1c(N)n(CCC)c(=O)[nH]c1=O`, 8.37%; as for `Cc1cc(C)n(-c2nc(SCC(=O)N3CCCC3)c3c4c(sc3n2)CCCC4)n1`, -63.6% (active). In the case of `CCCCN(C)c1nnc(NC(=O)Nc2ccc(Br)c(C)c2)s1`, the activity change, negative = inhibition is -4.35%.

Turning to `COC(C(=O)NCc1ccccc1C)c1ccccc1` (stereo not drawn), the activity change, negative = inhibition was -7.11%. Next, `COc1ccc(CCNC(=O)COC(=O)Cc2cc(OC)c(OC)c(OC)c2)cc1`: -11.8%; `CCC(=O)Nc1ccc(C(=O)CSc2nnc(CNc3ccc(Cl)cc3)o2)cc1OC`: -87.9% (active).

Consider `CN(C(=O)COC(=O)CNC(=O)C12CC3CC(CC(C3)C1)C2)c1ccccc1`, for which the activity change, negative = inhibition was 5.66%.

As to `CC(=O)Nc1ccc2nc(SCCOc3cc(C)cc(C)c3)sc2c1`, the activity change, negative = inhibition was -35%.

Consider `O=C(NCc1cc(F)cc(C(F)(F)F)c1)C1CCC(=O)N(C2CCCC2)C1` (stereo not drawn), for which the activity change, negative = inhibition is 8.32%. As for `CCOc1ccc(C2CC(=O)c3c([nH]c(C(=O)OCc4ccccc4)c3C)C2)cc1` (stereo not drawn), the figure is -87.7% (active); as for `COc1ccc(Cl)cc1NC(=O)Cn1c(=O)c2ccccc2n2nncc12`, 11.9%; as for `CCc1ccc(OCC(=O)OCC(=O)c2c(N)n(C)c(=O)n(C)c2=O)cc1`, -68.3% (active). Next, `CCCNC(=O)C1(C)CCN(Cc2ccc(Cl)c(Cl)c2)C1` (stereo not drawn): -29%; `OCCC1CN(Cc2ccc3nsnc3c2)CCN1C1CCCC1` (stereo not drawn): -14.5%; `CCCSc1nc(NCc2ccco2)c2c3c(sc2n1)COC(C)(CC)C3` (stereo not drawn): -2.99%. `COc1cc(CNCCSc2nnnn2C)ccc1OCc1ccc(Cl)cc1Cl`: the activity change, negative = inhibition is -13.2%. As for `COc1ccccc1OCCNc1cc(N2CCOCC2)ccc1[N+](=O)[O-]`, the figure is 63.8%. Next, `Cc1c(-c2nc(-c3ccc4c(c3)OCO4)no2)nnn1-c1ccc(Br)cc1F`: -0.877%; `COc1ccc(C(CNCC(=O)Nc2ccccc2F)N(C)C)cc1` (stereo not drawn): 8.02%; `CCCCc1cc(=O)oc2c(C)c(OCC(=O)N3CCC(C(N)=O)CC3)ccc12`: -17.9%. With `Cc1cccn2c(=O)c3cc(C(=O)NCCN4CCOCC4)c(=N)n(Cc4cccnc4)c3nc12`, the activity change, negative = inhibition is -86% (active). As for `CC1=NN(Cc2ccccc2)C(=O)/C1=C/c1ccc(N(C)C)cc1`, the figure is -61.8% (active); as for `O=C(Nc1c(C(=O)N2CCCCC2)cnn1-c1ccccc1)c1ccco1`, 22.9%. As for `Cc1nn(C(C)C(=O)NCCC2=CCCCC2)c(=O)c2nn(-c3ccccc3)c(C)c12` (stereo not drawn), the figure is -28.7%. As for `Cn1c(=O)oc2cc(S(=O)(=O)NCCC(=O)NCc3ccccc3Cl)ccc21`, the figure is -30.3%; as for `COc1ccc(OCC(O)CNC(=O)Nc2ccc(Cl)cc2)cc1` (stereo not drawn), -6.88%.

`COc1cccc(C(O)c2nc(-c3ccc(C)c(C)c3)cs2)c1` (stereo not drawn): the activity change, negative = inhibition is -60.7% (active). Next, `CC(=O)Nc1ccc(NC(=O)C2CCCN(S(=O)(=O)c3ccc4c(c3)CCCC(=O)N4)C2)cc1` (stereo not drawn): 20.2%; `CCOc1ccc(Br)cc1S(=O)(=O)Nc1cccc(S(=O)(=O)N(CC)CC)c1`: 14.1%; `CCOC(=O)C1=C(c2ccccc2)Nc2ncnn2C1c1ccc(Cl)cc1` (stereo not drawn): -113% (active). As for `COc1cc2nc(SCC(=O)Nc3ccccc3F)n3nc(-c4ccccc4)nc3c2cc1OC`, the figure is -6.09%. On to `Cc1cccc(C(=O)Nc2ccc(-c3nc4ncccc4o3)cc2C)c1`, for which the activity change, negative = inhibition was 24.6%. Take `O=C(N/N=C/c1sc(N2CCCCC2)nc1-c1cccs1)c1cccnc1`: the activity change, negative = inhibition is -80.6% (active). Take `O=C1C(C=NCC2CCCO2)=C(O)c2ccccc21` (stereo not drawn): the activity change, negative = inhibition is 69.7%. As for `O=C(O)C1CSC(c2cccnc2)N1` (stereo not drawn), the figure is -2.83%. As to `CNc1nc(SC)nc(N(C#N)CC(=O)OC)n1`, the activity change, negative = inhibition is 81.6%. Next, `CCn1c(NC(=O)c2ccccc2)c(-c2cccs2)c(=O)c2ccccc21`: 25.8%.

The record behind these values is PubChem BioAssay AID1259415 (National Center for Advancing Translational Sciences (NCATS), 2018).
